Inconclusive results are not listed. The source made the active and inactive calls. Rule for the calls, unless noted: active = hit-call score of the fitted dose curve at least 0.9, where 1 is the maximum; inactive = score below 0.9.
Experiments:
[1] = ACEA_ER_80hr: ACEA Biosciences xCELLigence Real-Time Cell Analysis on Estrogen Receptor Agonism for Proliferation (AID 2282667; active = hit-call score of the fitted dose curve at least 0.9, where 1 is the maximum); conditions: T47D proliferation, impedance (xCELLigence), 80 h
In short: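 Estrogen-driven proliferation is captured as electrode impedance in T47D cells 80 h after compound addition. Test articles ran at 8 concentrations, 1:4 dilutions from 100 uM final, in two replicate plates.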

[2] = APR_HepG2_CellCycleArrest_24hr: Apredica 24-hour HepG2 Assay for Cell Cycle Arrest (AID 2282905); conditions: imaging, actives raise or lower the signal;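 note: cell cycle arrest scored as ratio of 2N to 4N nuclear DNA content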
In short: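 HepG2 cells were exposed to compounds at 0.39–200 uM (ten concentrations, duplicate) in 0.5% v/v DMSO for 24 hr. After formaldehyde fixation and Triton permeabilization, Hoechst 33342-stained nuclei were imaged at 20x; DNA content was quantified, with bidirectional fitting against DMSO.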

[3] = APR_HepG2_NuclearSize_24hr: Apredica 24-hour HepG2 Assay for Nuclear Size (AID 2282907); conditions: high-content imaging, actives raise or lower the signal
In short: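 HepG2 human liver cells were exposed for 24 hr to compounds at 0.39–200 uM (ten concentrations, duplicate) in 0.5% v/v DMSO. They were then formaldehyde-fixed, Triton-permeabilized and Hoechst 33342-stained, and nuclear diameter was imaged at 20x. Bidirectional fits were made against DMSO.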

[4] = APR_HepG2_CellLoss_24hr: Apredica 24-hour HepG2 Assay for Cell Loss (AID 2282908); conditions: high-content imaging;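 for AC50: fit in both directions so a hit may be cell loss or gain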
In short: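 Compounds were tested at 0.39–200 uM in duplicate with 0.5% v/v DMSO final. Cells were then fixed in 3.7% formaldehyde, Hoechst 33342 nuclei were imaged at 20x by HCS, and cell number was fitted bidirectionally against DMSO.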

[5] = APR_HepG2_MicrotubuleCSK_24hr: Apredica 24-hour HepG2 Assay for Microtubule CSK Stabilty (AID 2282909); conditions: HepG2 microtubule cytoskeleton imaging, actives raise or lower the signal
In short: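 HepG2 cells exposed 24 h to compounds at 0.39–200 uM (duplicate, 0.5% v/v DMSO final), then fixed, permeabilized and immunostained for alpha-tubulin with Hoechst 33342. Cytoskeleton imaged at 20x; bidirectional fit versus DMSO baseline.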

[6] = APR_HepG2_MitoticArrest_24hr: Apredica 24-hour HepG2 Assay for Mitotic Arrest (AID 2282910); conditions: high-content imaging, actives raise or lower the signal
In short: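 Compounds are dosed onto HepG2 cells across ten concentrations up to 200 uM for 24 hr. Cells are then fixed in 3.7% formaldehyde, permeabilised, and labelled for phospho-histone H3 and nuclei; images are scored by cell cycle analysis and fitted bidirectionally relative to DMSO.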

[7] = APR_HepG2_MitoMembPot_24hr: Apredica 24-hour HepG2 Assay for Mitochondrial Membrane Potential (AID 2282911); conditions: imaging, actives raise or lower the signal
In short: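 Mitochondrial dye uptake (MitoTracker Red CMXRos, 250 nM, 30 min pre-fixation) in HepG2 after 24 hr compound exposure, 0.39–200 uM; ArrayScan images at 20x, activity fitted in both directions relative to DMSO.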

[8] = APR_HepG2_MitoMass_24hr: Apredica 24-hour HepG2 Assay for Mitochondrial Mass (AID 2282912); conditions: high-content imaging, actives raise or lower the signal
In short: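 Human HepG2 liver cells were exposed for 24 hr to compounds at 0.39–200 uM (duplicates, 0.5% v/v DMSO final). They were stained live with 250 nM MitoTracker Red CMXRos for 30 min, fixed in 3.7% formaldehyde, and imaged by HCS fluorescence; signals were fitted bidirectionally against DMSO.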

[9] = APR_HepG2_p53Act_24hr: Apredica 24-hour HepG2 Assay for p53 Activation (AID 2282913); conditions: high-content imaging, actives raise or lower the signal;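 note: p53 protein immunofluorescence averaged per cell in HepG2 with Hoechst nuclei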
In short: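 Following 24 hr dosing of HepG2 at 0.39–200 uM, the cells undergo formaldehyde fixation, Triton permeabilization and multiplexed antibody labeling that includes p53 (Cy5). Signal from the imaging is referenced to DMSO solvent controls.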

[10] = APR_HepG2_CellLoss_72hr: Apredica 72-hour HepG2 Assay for Cell Loss (AID 2282915); conditions: high-content imaging
In short: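 Cell number comes from Hoechst 33342-labelled nuclei, imaged at 20x after 3.7% formaldehyde fixation. Dosing was 0.39–200 uM, ten concentrations in duplicate, 0.5% DMSO final, for 72 h. Bidirectional fit relative to DMSO baseline.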

[11] = APR_HepG2_P-H2AX_72hr: Apredica 72-hour HepG2 Assay for H2AX Phosphorylation (AID 2282916); conditions: imaging, actives raise or lower the signal;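 note: phospho-histone H2A.x immunostain intensity per cell marking DNA damage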
In short: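 HepG2 human liver cells were exposed for 72 hr to compounds at 0.39–200 uM (10 concentrations, duplicate per plate) in 0.5% v/v DMSO. Fixed, permeabilized cells were immunolabeled for phospho-histone H2A.x with Hoechst 33342 and imaged by HCS fluorescence; bidirectional fit versus DMSO.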

[12] = APR_HepG2_P-H2AX_24hr: Apredica 24-hour HepG2 Assay for H2AX Phosphorylation (AID 2282920); conditions: high-content imaging, actives raise or lower the signal
In short: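 Human HepG2 liver cells, treated 24 hr with test chemicals (0.39–200 uM, final DMSO 0.5% v/v), are fixed and co-stained for phospho-H2A.x and c-Jun with Hoechst. Imaged intensity is fitted in both directions against DMSO controls.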

[13] = APR_HepG2_StressKinase_72hr: Apredica 72-hour HepG2 Assay for Stress Kinase (AID 2282921); conditions: HepG2 stress kinase (phospho-c-Jun) imaging, actives raise or lower the signal
In short: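 Cells were exposed for 72 h to ten concentrations (0.39–200 uM, duplicate) at 0.5% v/v DMSO final, then fixed with 3.7% formaldehyde, permeabilized and immunostained for phospho-c-Jun (Cy3 secondary) with Hoechst nuclear counterstain.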

[14] = APR_HepG2_StressKinase_24hr: Apredica 24-hour HepG2 Assay for Stress Kinase (AID 2282922); conditions: HepG2 stress kinase (phospho-c-Jun) imaging, actives raise or lower the signal
In short: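 HepG2, 24 hr dosing, 0.39–200 uM in duplicate, 0.5% DMSO; formaldehyde fix (3.7%), 0.5% Triton X-100; anti-phospho-c-Jun + Cy3 secondary, Hoechst counterstain; ArrayScan imaging; bidirectional curve fit vs DMSO baseline.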

[15] = APR_HepG2_p53Act_72hr: Apredica 72-hour HepG2 Assay for p53 Activation (AID 2282923); conditions: high-content imaging, actives raise or lower the signal;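 note: average cellular p53 protein immunofluorescence intensity in HepG2 cells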
In short: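 Cells were dosed for 72 hr with compounds at 0.39–200 uM in duplicate (final DMSO 0.5% v/v), then fixed in 3.7% formaldehyde, permeabilized with Triton X-100 and immunostained for p53 (Cy5) with Hoechst 33342 nuclear counterstain.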

[16] = APR_HepG2_NuclearSize_72hr: Apredica 72-hour HepG2 Assay for Nuclear Size (AID 2282925); conditions: high-content imaging, actives raise or lower the signal
In short: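 HepG2; cpd 0.39–200 uM, 10 conc, duplicate; 72 h; DMSO 0.5% v/v; fix 3.7% formaldehyde 30 min RT; Triton permeabilization; Hoechst 2 ug/mL; HCS imaging 20x; nuclear diameter; gain/loss fit vs DMSO.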

[17] = APR_HepG2_CellCycleArrest_72hr: Apredica 72-hour HepG2 Assay for Cell Cycle Arrest (AID 2282914); conditions: high-content imaging, actives raise or lower the signal
In short: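 Using multiplexed high-content imaging, HepG2 nuclei stained with Hoechst 33342 (2 ug/mL) were analysed for DNA content after fixation and permeabilization. Treatment lasted 72 hr across 0.39–200 uM in duplicate with final DMSO 0.5% v/v; DMSO served as negative control.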

Measured: AC50

c1ccc2c(c1)Nc1ccccc1S2
active: [2] 9.76 µM | [7] 107 µM | [10] 47 µM
not listed: [17]
inactive: all other assays above

O=C(O)C1C(C(=O)O)C2(Cl)C(Cl)=C(Cl)C1(Cl)C2(Cl)Cl (stereo unspecified)
not listed: [17]
inactive: all other assays above

O=P1(N(CCCl)CCCl)NCCCO1 (stereo unspecified)
active: [1] 3.97 µM
not listed: [17]
inactive: all other assays above

ClC(Cl)(Cl)c1ccccc1
not listed: [17]
inactive: all other assays above

c1nc[nH]n1
not listed: [17]
inactive: all other assays above

Cc1ccc(N)cc1N
not listed: [17]
inactive: all other assays above

ClC(Cl)c1ccccc1
not listed: [9] | [15] | [17]
inactive: all other assays above

Nc1ccc(Cl)cc1
not listed: [17]
inactive: all other assays above

Nc1cc2c3c(c1)C(c1ccccc1)=N[C@@H](NC(=O)c1cccnc1)C(=O)N3CC2
not listed: [9] | [15]
inactive: all other assays above

CCOc1ccc(C(C)(C)COCc2cccc(Oc3ccccc3)c2)cc1
active: [10] 68.3 µM
not listed: [17]
inactive: all other assays above

CCCCN(CCCC)SN(C)C(=O)Oc1cccc2c1OC(C)(C)C2
active: [2] 48.4 µM | [4] 98 µM | [6] 79.2 µM | [8] 92.7 µM | [10] 56.8 µM | [11] 59.9 µM | [12] 66.8 µM
not listed: [9] | [15] | [17]
inactive: all other assays above

CCOC(=O)c1ccccc1C(=O)OCC
not listed: [17]
inactive: all other assays above

CCC1(c2ccccc2)C(=O)N=C(O)NC1=O (stereo unspecified)
not listed: [17]
inactive: all other assays above

O=[N+]([O-])c1ccc(Cl)c(Cl)c1
not listed: [9] | [15] | [17]
inactive: all other assays above

CN(C)C(=O)Cl
active: [1] 38.7 µM
not listed: [9] | [15] | [17]
inactive: all other assays above

CCCCc1ccccc1
not listed: [9] | [15] | [17]
inactive: all other assays above

CCCN(CCC)c1c([N+](=O)[O-])cc(C(C)C)cc1[N+](=O)[O-]
active: [2] 49 µM | [4] 32.6 µM | [7] 55.2 µM | [8] 42.9 µM | [9] 52.9 µM | [10] 43.1 µM | [11] 52.1 µM | [15] 44.1 µM
inactive: [1] | [3] | [5] | [6] | [12] | [13] | [14] | [16]

CCN(CC)c1ccccc1
not listed: [17]
inactive: all other assays above

CC(Cl)(Cl)C(=O)O
not listed: [9] | [15] | [17]
inactive: all other assays above

CCC(C)(C)c1ccc(O)cc1
active: [1] 2.14 µM | [4] 109 µM | [6] 107 µM | [7] 100 µM | [9] 109 µM | [10] 108 µM | [15] 105 µM
not listed: [17]
inactive: all other assays above

ClC1=C(Cl)C2(Cl)C3C(Cl)C(Cl)CC3C1(Cl)C2(Cl)Cl (stereo unspecified)
active: [2] 27.8 µM | [4] 69.4 µM | [5] 156 µM | [6] 65.1 µM | [8] 48.9 µM | [9] 82.6 µM | [10] 60.9 µM | [11] 108 µM | [12] 72.8 µM | [13] 109 µM | [14] 96.7 µM | [15] 98.4 µM
inactive: [1] | [3] | [7] | [16]

Nc1ccc2ccccc2c1
active: [7] 52.5 µM
not listed: [17]
inactive: all other assays above

Cc1ccc(O)cc1C
not listed: [2] | [3] | [5] | [16] | [17]
inactive: all other assays above

— PubChem BioAssay (EPA / NIEHS)
